High-throughput results: PubChem BioAssay, National Center for Advancing Translational Sciences (NCATS)
Rab9 prom act – qHTS Assay for Rab9 Promoter Activators. Huh7 Rab9 promoter-luciferase reporter, luminescence, 24 h. Potency, µM (doses to about 9.22 µM), for the others: at the top dose activation, negative = inhibition, actives largely listed as activators. 320,000 compounds, 2.8% hits; note: % of control where 0% means no effect; nearly all actives have a fitted effect of over 60% in size
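Using Huh7 cells stably transfected with Rab9 promoter–luciferase, compounds were incubated 24 h at 37 °C, 5% CO2; luciferase luminescence was read 10 min after reagent addition.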
ELG1 genotox – qHTS screen for small molecules that induce genotoxicity in human embryonic kidney (HEK293T) cells expressing luciferase-tagged ELG1; 330,000 compounds, 1.3% hits; AID 504466, 2011; HEK293T ELG1-luciferase reporter, luminescence, 16 h; Potency, µM (series often up to 46 µM), for inactives: at the top dose activity change, positive = activation, actives largely listed as activators; note: % of control where 0% means no effect; nearly all actives have a fitted effect of over 60% in size
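Cells (2,000/well) expressing the ELG1-luciferase fusion are dosed by pin tool and kept 16 hr at 37 °C, 5% CO2. Signal comes from ONE-Glo luciferase reagent after 30 min at room temperature.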
Luc counter – Counterscreen for Luciferase (Kinase-Glo TM) Inhibition | Luciferin 4-monooxygenase (Photuris pensylvanica), Q27757 | Kinase-Glo luciferase, ATP luminescence, 8 min | Potency, µM (highest dose often 38.3 µM), inactives show at the highest dose activity change, negative = inhibition, actives largely listed as inhibitors | 200,000 compounds, 0.28% hits | AID 1379, 2008; note: % is set by controls: 0 for no effect and ±100 for the full control effect; nearly all actives have a fitted effect of over 60% in size
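Kinase-Glo luciferase light output from ATP and luciferin was measured with 10 uM ATP, within the enzyme's linear range. Buffer: 50 mM imidazole pH 7.2, 50 mM KCl, 7 mM MgCl2, 0.01% Tween 20, 0.05% BSA; luminescence read after 8 min at ambient temperature.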
FLuc counter – qHTS profiling assay for firefly luciferase inhibitor/activator using purifed enzyme and Km concentrations of substrates (counterscreen for miR-21 project); purified FLuc, Km substrates, luminescence inhibition; Potency, µM (top dose mostly 57.5 µM), without a hit: top-dose activity change, negative = inhibition, usual class: inhibitors; 360,000 compounds, 6.9% hits;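 note: plate controls were vehicle for no effect and reference inhibitor for full effect; nearly all actives have a fitted effect of over 55% in size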
Target sequence (P08659 whole entry, looked up): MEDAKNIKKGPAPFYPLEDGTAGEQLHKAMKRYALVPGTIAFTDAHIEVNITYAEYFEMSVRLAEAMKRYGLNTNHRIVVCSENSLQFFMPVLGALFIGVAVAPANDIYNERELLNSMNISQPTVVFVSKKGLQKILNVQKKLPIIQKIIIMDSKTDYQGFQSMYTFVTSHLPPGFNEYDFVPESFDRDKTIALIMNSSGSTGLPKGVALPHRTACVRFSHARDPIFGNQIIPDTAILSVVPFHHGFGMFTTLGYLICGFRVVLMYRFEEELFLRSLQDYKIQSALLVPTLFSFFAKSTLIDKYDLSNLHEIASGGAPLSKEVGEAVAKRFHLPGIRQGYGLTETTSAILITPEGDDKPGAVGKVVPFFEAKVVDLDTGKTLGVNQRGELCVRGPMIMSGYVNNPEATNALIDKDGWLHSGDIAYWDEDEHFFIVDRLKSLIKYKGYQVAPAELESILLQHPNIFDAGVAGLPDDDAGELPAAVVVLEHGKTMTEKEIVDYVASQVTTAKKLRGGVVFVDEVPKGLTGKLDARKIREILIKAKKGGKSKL
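Biochemical qHTS of compounds, final roughly 60 µM downward over six points, against 10 nM purified firefly luciferase using Km concentrations of substrates (10 uM D-luciferin, 10 uM ATP) in Tris acetate pH 7.5 buffer; luminescence output.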
NPC1 prom act – qHTS Assay for NPC1 Promoter Activators. Huh7 NPC1 promoter luciferase reporter, 24 h. Potency, µM (top dose mostly 9.22 µM), for the others: top-dose activation, hits mostly activators. 320,000 compounds, 2.4% hits; note: % of control where 0% means no effect; nearly all actives have a fitted effect of over 60% in size
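Cells: Huh7 expressing luciferase under the NPC1 promoter, 1500/well. Seeded 2 h, compound added, incubated 24 h at 37 °C. Luciferase reagent, 10 min ambient, then luminescence.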
SMN2 splice enh – qHTS Assay for Enhancers of SMN2 Splice Variant Expression; 210,000 compounds, 2.8% hits; Potency, µM (top dose mostly 46.1 µM), for inactives: at the highest dose activity change, positive = activation, actives largely listed as activators; HEK293 SMN2-luciferase splicing reporter, luminescence, 30-36 h; AID 1458, 2008; note: % of control where 0% means no effect; nearly all actives have a fitted effect of over 55% in size
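HEK293 cells carry an SMN2 […]–luciferase reporter in which exon 7 inclusion puts luciferase in frame. Cells were plated 10-12 h before compound addition, then incubated 30-36 h at 37C. ONE-Glo luminescence was read; sodium butyrate at 4.5 mM final served as control.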
Active calls of the source: *; ? = inconclusive; / = no result given; [ ] = dose if it differs, or a comment. In the library only some 7.5% were active in any assay of this set; here they are far more common. Calls come from the whole dose curve; as a rule, active = well fitted curve in the direction sought with a large enough effect; inconclusive = small, poorly fitted or top-dose-only effect, or another doubt; inactive = no such curve, though single readings can be large; an effect the other way counts as inactive or inconclusive. Potency is the fitted concentration of half-maximal effect.

SMILES	Rab9 prom act	ELG1 genotox	Luc counter	FLuc counter	NPC1 prom act	SMN2 splice enh
Cc1nc2cc(NC(=O)c3ccco3)ccc2n1C	0.32µM*	2.3µM*	/	8.5µM*	0.5µM*	/
N#Cc1ccccc1NC(=O)COC(=O)c1ccc2c(c1)OCCO2	?	6%	-3%	19µM*	1%	6%
CCCCN(CC)C(=O)CSc1nc2n[nH]c(C)c2c(=N)n1-c1cccc(OC)c1	/	/	/	-3%	/	/
O=C(Nc1nc2ccc(S(=O)(=O)N3CCCC3)cc2s1)c1cccs1	20%	1%	-2%	?	-6%	11%
COc1ccc(NC(=O)c2cnn(-c3ccccc3)c2C)cc1OC	?	?	/	11µM*	2.8µM*	/
O=C(Nn1cnnc1)c1cc2c(s1)CCCC2	2%	4%	-1%	21µM*	7%	7%
O=C(NC1CC1)c1cc(-c2cccs2)on1	/	/	/	11µM*	/	/
O=C(Nc1ccc2c(c1)OCCO2)c1cccc(C(=O)Nc2ccc3c(c2)OCCO3)c1	17%[1.84 µM]	14%	/	6.7µM*	4µM*	/
C/C(=N/OC(=O)c1ccc(C)cc1)c1cccs1	2%	1%	13µM*	0.076µM*	-1%	11%
COc1ccc(Cl)cc1NC(=O)c1cc(C)nc2c1c(C)nn2-c1ccccc1	/	/	/	-4%	/	/
CC(C)c1ccc(OCc2ccc(C(=O)NN3CCN(C)CC3)o2)cc1	2.5µM*	?	4%	?	2.2µM*	14µM*
CC(Oc1ccccc1)C(=O)Nc1cccc(-c2nc3ccccc3[nH]2)c1 (stereo unspecified)	0%	-5%	/	12µM*	0%	/
Cc1cc(C)nc(NC(=O)c2cc(-c3ccc(C)s3)nc3ccccc23)c1	-4%	-13%	-6%	?	-4%	-26%
COc1ccc(C(=O)N/N=C/c2ccc3cccc(OCc4ccccc4)c3n2)cc1	21%	-7%	1%	1.5µM*	20%	-2%
Cc1ccccc1CN1C(=O)c2ccccc2Sc2ccc(C(=O)NC3CCCCC3)cc21	/	/	/	-8%	/	/
CC1(C)Cc2ccccc2C(N/N=C/c2ccc(Cl)cc2)=N1	-3%	-5%	2%	17µM*	-2%	-8%
Cc1cccc(NC(=O)Cc2noc3ccccc23)c1	?	?	-5%	17µM*	?	13µM*
CC1(c2ccccc2Cl)NC(=O)N(CC(=O)NCc2ccc3c(c2)OCO3)C1=O (stereo unspecified)	0%	-1%	/	-3%	-1%	/
CC1CCc2sc(C(=O)NCC(C)(C)N3CCOCC3)cc2C1 (stereo unspecified)	1%	0%	/	-8%	-3%	/
COc1ccc(/C=N/n2c(C)nc3ccccc3c2=O)cc1OC	-3%	1%	/	-5%	10%	/
Cc1ccc(N(Cc2cccs2)C(=O)c2ccco2)cc1	/	/	/	-20%	/	/
COc1cccc(C(=O)Nc2ccc3c(c2)C(=O)N(CCC(=O)O)C3=O)c1	-11%	2%	-5%	17µM*	-10%	9%
Cc1nc(C)c(-c2csc(NCc3ccccc3)n2)s1	10%	9%	0%	?	24%	-40%
CCc1ccc(-c2csc(NC(=O)C3CCCO3)c2C(=O)OC(C)C)cc1 (stereo unspecified)	0%	-7%	-1%	2%	-1%	-30%
COc1ccc(N(C)C(=O)CCn2cnc3onc(-c4ccc(F)cc4)c3c2=O)c(OC)c1	/	/	/	3%	/	/
SMILES	Rab9 prom act	ELG1 genotox	Luc counter	FLuc counter	NPC1 prom act	SMN2 splice enh
Cc1cccc(C)c1Nc1sc(C(=O)c2ccccc2)c(N)c1C(=O)Nc1ccc(F)cc1	/	/	/	-3%	/	/
Cc1cccc(C)c1-n1cccc1/C=C1/C(=N)N2C(=NC1=O)SN=C2S(C)(=O)=O	-3%	0%	3%	24µM*	-1%	-37%
Nc1nnc(SCC(=O)Nc2cccc(S(=O)(=O)N3CCOCC3)c2)s1	-6%	-1%	/	-12%	-4%	/
CCCCCCC(=O)c1c(C)[nH]c(C(=O)OCC)c1C	27%	14µM*	-1%	?	26%	?
Cc1ccc(OCc2cnc(Cl)s2)c(C)c1	0%	19%	-1%	11µM*	4%	0%
O=C(CC1=NCCNC(c2ccccc2)C1)c1ccccc1O (stereo unspecified)	?	9%	11%	0%	17%	11µM*
CC1CCCN(c2ccc(C(=O)NCc3ccccc3)cn2)C1 (stereo unspecified)	?	5%	2%	?	17%	?
O=C(COc1ccc(Cl)cc1)Nc1cccc(S(=O)(=O)NC2=NCCCCC2)c1	-6%	16%	/	15µM*	3%	/
COCCCNC(=O)C(C)N1c2cccc3cccc(c23)S1(=O)=O (stereo unspecified)	-3%	0%	/	0%	2%	/
O=C(N/N=C/c1ccc[nH]1)c1c[nH]c2ccccc12	-60%	9%	/	15µM*	-45%	/
COc1ccc(NC(=O)C2CC(c3ccccc3Cl)=NO2)cc1 (stereo unspecified)	6%	12%	/	-14%	28%	/
COc1ccccc1-c1ccc(SCC(=O)NCCc2ccccc2)nn1	22%	-2%	-2%	-12%	-3%	-5%
CC(C)c1ccc2oc(-c3ccc(NC(=O)c4cccc(Br)c4)cc3)nc2c1	/	/	/	-12%	/	-14%
COc1cccc(CNC(=O)c2cc3c(s2)-c2c(C)cccc2OC3)c1	/	/	/	-11%	/	-29%
Clc1ccc(-c2nnc3sc(-c4ccccn4)nn23)cc1	2%	1%	-5%	-1%	-5%	-1%
CCc1ccc(-c2cc(C(=O)Nn3cnnc3)c3ccccc3n2)cc1	?	?	8.9µM*	0.067µM*	?	?
Cc1cc2c(cc1S(=O)(=O)CCC(=O)N1CCCC(C)C1)OCC(=O)N2 (stereo unspecified)	/	/	/	-3%	/	/
Cc1cc(C)c2nc(NNC(=O)c3cc(=O)c4ccccc4o3)sc2c1	15%	3%	/	13µM*	1%	/
CCCCc1ccc(Nc2ncnc3c2cnn3-c2ccc(C)cc2)cc1	/	/	/	-10%	/	/
CCn1c(C)nc2cc(C(=O)OC)ccc21	12%	8%	1%	0%	5%	/
